Reference: the supplement of paper PMC11732987, “Enantioselective OTUD7B fragment discovery through chemoproteomics screening and high-throughput optimisation” (Communications Chemistry, 2025)

Tests used:
Experiment in all cases: log2 ratio of Biotin-Ahx-Ub-VS probe labelling (fragment/DMSO); higher = less target engagement (more negative = stronger competition), active = hit call of the paper (q ≤ 0.05, log2 ratio ≤ -1)
Details in all cases: compound concentration: 200 uM; treatment time: 3 h
USP19 = target: T1, USP19 (UniProt O94966)
T1 sequence (whole entry): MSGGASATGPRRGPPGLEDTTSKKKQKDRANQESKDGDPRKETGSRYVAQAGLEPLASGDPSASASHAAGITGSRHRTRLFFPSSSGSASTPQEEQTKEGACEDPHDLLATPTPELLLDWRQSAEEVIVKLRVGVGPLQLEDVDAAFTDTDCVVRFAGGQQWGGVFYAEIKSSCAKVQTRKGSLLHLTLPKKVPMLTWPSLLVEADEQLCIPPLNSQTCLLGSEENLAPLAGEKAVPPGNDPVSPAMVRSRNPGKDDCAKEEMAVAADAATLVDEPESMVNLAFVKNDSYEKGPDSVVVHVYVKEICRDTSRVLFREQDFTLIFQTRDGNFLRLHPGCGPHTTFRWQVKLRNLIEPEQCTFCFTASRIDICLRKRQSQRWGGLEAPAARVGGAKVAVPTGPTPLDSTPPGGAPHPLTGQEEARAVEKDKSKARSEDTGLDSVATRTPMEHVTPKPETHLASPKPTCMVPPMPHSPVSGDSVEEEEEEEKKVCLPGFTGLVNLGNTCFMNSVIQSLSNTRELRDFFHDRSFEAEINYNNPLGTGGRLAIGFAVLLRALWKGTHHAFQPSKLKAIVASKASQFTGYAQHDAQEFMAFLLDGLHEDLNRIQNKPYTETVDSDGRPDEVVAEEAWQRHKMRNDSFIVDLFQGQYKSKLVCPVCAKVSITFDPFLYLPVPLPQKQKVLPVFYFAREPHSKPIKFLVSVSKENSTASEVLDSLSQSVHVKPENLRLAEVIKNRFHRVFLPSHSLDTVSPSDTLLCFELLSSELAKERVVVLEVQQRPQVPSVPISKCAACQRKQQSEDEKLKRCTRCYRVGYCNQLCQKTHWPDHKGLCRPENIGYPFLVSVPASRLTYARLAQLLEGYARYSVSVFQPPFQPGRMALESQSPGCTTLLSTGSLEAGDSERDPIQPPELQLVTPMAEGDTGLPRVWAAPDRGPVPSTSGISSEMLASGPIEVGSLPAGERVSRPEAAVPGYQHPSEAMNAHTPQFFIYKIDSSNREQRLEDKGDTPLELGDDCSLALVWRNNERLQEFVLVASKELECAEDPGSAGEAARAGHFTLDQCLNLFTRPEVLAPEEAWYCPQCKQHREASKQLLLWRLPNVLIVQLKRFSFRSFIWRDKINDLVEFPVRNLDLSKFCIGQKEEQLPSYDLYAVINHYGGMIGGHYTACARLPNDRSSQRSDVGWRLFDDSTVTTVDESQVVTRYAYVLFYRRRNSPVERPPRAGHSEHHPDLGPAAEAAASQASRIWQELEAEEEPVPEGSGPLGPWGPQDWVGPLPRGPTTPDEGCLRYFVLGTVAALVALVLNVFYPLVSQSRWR
Procedure, shortened: (§1)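 Each value is an average log2 ratio of fragment to vehicle, tested by unpaired t-test. The underlying Spectronaut label-free quantities were global-median-normalised, and only proteins with ≥2 unique peptides were included. Triplicate HEK293T lysate samples (495 µg) were exposed to fragment at 200 µM or vehicle for 3 h, then to Biotin-Ahx-Ub-VS at 0.5 µM final for 1 h, before NeutrAvidin enrichment of labelled DUBs, LysC and trypsin digestion, and diaPASEF LC-MS/MS.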

USP24 = USP24 (UniProt Q9UPU5)
Chain of USP24 (Q9UPU5 whole entry): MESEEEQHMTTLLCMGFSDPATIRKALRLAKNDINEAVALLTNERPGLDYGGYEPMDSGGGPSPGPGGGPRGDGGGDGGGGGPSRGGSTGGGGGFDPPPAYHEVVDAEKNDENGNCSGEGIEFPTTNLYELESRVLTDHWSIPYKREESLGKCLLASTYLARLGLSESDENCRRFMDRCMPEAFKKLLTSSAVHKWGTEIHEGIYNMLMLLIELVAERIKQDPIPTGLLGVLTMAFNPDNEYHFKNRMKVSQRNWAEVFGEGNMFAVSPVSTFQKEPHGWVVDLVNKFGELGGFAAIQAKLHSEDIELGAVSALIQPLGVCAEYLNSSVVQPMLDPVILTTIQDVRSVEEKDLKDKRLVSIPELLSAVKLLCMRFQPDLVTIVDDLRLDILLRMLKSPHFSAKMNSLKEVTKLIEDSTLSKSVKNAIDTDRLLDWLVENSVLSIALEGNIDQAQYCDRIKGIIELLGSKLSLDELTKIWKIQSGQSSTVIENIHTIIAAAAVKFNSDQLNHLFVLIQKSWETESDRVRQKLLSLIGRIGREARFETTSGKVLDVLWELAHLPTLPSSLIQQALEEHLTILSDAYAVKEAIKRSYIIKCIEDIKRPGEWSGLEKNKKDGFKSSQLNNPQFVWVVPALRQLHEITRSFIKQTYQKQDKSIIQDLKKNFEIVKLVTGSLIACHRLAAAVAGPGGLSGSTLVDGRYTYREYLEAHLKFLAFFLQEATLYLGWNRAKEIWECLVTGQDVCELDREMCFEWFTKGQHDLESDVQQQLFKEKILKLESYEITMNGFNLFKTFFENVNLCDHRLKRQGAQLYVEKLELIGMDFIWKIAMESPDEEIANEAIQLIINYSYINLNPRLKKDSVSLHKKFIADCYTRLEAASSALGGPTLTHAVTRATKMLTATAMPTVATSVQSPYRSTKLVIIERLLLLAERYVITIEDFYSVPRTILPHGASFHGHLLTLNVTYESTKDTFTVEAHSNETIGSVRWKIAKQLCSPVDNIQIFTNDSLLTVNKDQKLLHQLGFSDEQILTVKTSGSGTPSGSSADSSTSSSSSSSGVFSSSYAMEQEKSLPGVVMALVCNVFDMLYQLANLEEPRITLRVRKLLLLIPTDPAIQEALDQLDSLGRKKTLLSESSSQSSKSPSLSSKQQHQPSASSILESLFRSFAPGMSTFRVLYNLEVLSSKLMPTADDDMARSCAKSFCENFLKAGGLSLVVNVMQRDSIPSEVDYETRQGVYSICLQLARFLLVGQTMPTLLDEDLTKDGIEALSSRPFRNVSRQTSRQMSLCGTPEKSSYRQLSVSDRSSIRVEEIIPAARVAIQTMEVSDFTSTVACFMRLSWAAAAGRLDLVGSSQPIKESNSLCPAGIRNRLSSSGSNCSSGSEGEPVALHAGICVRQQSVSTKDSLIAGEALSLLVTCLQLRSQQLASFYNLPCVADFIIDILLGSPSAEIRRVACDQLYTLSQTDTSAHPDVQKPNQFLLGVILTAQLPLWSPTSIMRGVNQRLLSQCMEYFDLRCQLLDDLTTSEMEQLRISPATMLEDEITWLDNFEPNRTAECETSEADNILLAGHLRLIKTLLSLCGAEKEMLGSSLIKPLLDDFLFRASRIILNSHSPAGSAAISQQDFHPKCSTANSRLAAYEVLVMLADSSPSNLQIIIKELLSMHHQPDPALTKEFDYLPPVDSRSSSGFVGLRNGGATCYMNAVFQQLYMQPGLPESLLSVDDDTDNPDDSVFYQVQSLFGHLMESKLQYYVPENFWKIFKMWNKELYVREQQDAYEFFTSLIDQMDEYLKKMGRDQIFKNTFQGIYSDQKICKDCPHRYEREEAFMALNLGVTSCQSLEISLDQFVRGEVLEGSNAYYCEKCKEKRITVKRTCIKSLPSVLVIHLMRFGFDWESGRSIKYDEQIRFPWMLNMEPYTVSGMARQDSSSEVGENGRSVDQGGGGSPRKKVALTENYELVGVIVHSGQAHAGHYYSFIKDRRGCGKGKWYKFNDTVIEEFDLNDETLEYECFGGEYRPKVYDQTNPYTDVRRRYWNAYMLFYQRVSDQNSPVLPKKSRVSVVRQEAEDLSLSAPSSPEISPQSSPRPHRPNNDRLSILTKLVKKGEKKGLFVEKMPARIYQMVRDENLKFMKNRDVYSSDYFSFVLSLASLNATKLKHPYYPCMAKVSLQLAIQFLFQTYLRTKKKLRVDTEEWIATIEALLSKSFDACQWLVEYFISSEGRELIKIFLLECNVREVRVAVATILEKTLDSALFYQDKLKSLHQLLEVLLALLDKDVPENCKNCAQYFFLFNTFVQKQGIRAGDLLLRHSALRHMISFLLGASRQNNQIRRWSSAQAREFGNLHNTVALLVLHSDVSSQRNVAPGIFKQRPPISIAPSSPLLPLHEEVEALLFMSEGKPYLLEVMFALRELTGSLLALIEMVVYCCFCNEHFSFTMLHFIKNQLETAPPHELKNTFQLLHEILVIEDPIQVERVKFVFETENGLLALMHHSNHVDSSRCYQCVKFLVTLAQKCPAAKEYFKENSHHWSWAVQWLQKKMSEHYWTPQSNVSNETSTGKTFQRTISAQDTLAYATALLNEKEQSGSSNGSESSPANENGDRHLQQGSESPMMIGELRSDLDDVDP
Procedure, shortened: as §1

USP25 = target: T2, USP25 (UniProt Q9UHP3)
T2 sequence (whole entry): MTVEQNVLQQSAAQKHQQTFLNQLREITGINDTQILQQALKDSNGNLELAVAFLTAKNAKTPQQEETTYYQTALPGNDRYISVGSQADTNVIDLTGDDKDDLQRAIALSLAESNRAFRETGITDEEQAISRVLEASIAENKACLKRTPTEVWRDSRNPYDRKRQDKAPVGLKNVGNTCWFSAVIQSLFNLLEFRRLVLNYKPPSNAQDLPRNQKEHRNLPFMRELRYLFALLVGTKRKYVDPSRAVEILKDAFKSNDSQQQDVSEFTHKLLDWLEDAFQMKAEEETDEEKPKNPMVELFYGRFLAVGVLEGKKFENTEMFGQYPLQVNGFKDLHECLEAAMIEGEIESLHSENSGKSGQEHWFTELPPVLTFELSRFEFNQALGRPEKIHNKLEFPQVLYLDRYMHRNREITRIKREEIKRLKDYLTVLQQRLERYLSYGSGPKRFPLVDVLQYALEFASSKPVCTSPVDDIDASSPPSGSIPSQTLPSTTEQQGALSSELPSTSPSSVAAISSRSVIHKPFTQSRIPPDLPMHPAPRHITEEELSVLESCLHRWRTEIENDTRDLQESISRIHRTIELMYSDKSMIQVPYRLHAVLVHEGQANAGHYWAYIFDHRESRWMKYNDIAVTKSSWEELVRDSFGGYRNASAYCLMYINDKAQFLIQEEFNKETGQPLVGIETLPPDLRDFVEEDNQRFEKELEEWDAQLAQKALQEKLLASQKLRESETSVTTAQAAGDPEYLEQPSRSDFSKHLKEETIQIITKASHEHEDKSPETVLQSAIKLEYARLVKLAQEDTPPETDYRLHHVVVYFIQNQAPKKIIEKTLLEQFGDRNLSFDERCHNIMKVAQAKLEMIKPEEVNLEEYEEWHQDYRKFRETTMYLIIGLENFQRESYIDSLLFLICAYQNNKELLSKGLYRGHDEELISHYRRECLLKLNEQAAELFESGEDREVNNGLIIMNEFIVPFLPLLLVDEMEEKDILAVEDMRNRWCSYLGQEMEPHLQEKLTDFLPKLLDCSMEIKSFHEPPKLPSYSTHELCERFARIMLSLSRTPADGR
Procedure, shortened: as §1

USP28 = target: T3, USP28 (UniProt Q96RU2)
T3 sequence (whole entry): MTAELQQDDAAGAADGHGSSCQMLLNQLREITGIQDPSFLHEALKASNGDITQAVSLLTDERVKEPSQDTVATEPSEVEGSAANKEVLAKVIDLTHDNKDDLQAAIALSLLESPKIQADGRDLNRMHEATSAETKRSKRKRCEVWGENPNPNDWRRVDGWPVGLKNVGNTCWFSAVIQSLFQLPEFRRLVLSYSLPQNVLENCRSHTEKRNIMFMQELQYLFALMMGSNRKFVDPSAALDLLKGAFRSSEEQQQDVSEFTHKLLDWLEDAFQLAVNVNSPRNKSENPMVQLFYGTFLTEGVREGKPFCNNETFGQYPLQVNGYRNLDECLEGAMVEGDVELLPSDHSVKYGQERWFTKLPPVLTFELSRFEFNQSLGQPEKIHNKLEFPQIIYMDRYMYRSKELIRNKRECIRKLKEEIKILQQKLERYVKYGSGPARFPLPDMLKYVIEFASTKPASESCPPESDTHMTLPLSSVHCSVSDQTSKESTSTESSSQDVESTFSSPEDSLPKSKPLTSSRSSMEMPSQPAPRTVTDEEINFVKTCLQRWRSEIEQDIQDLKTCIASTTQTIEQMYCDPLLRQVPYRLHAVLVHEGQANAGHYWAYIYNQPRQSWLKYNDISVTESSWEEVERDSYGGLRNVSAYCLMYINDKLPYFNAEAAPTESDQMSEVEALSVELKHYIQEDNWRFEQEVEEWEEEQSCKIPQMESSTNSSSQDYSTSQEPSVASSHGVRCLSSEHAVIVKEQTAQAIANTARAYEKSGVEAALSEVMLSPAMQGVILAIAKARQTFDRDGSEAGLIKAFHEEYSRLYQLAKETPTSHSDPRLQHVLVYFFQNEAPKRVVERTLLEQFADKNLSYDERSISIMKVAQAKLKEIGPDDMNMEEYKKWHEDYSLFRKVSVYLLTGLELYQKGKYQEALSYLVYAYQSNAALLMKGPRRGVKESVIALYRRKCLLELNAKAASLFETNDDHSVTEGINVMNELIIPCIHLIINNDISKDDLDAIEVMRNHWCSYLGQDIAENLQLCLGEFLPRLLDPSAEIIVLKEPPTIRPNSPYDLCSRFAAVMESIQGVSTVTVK
Procedure, shortened: as §1

Measured: log2 ratio of Biotin-Ahx-Ub-VS probe labelling

CCN(Cc1ccc(C#N)cc1F)C(=O)CCl
inactive: USP19 -0.28 | USP24 -0.741 | USP25 -0.659 | USP28 -0.624
